# Measured values as given in PubChem BioAssay (NCATS).
# Inconclusive results are not listed. Unmarked numbers belong to inactive results. Calls of active or inactive are those of the source. The call rests on the fitted dose curve; in most records, active means well fitted inhibition curve with a large enough effect; inconclusive means small, poorly fitted or top-dose-only effect; inactive means flat fitted curve, though single readings scatter. *1 amine or outer side, *2 acyl side, *3 side chain or, on linkers, in order; H or OH if unused. Where a SMILES comes first, the peptide text is derived from it. Bridges are numbered along the chain shown (N, C = ends). X6 = O=C(CCC[*:2])[*:1]
# Biological target: Glutathione peroxidase 1 (Homo sapiens) (UniProt P07203)
# Sequence (P07203 whole entry, looked up): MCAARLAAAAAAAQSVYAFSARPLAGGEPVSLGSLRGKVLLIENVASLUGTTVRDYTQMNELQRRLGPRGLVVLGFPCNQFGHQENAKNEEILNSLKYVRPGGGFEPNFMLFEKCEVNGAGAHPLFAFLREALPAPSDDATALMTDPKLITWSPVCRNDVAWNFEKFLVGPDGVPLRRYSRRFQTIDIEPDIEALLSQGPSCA
# Experiment: Primary qHTS Assay for Inhibitors of Recombinant Selenoprotein Glutathione Peroxidase 1 (GPX1) (AID 1845191); further: nearly all actives have a fitted effect of over 65% in size
# Conditions: recombinant GPX1, GR-coupled NADPH fluorescence, 15 min; series mostly up to 48.8 µM; activity, negative = inhibition: at the top concentration
# Summary of the method: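 NADPH consumption tracked by fluorescence at 340/450 nm between t=0 and t=15 min, room temperature. Final mix: 10 nM GPX1, 100 nM glutathione reductase, 1 mM GSH, 0.5 mM NADPH, 0.5 mM cumene hydroperoxide, 0.01% BSA; 30 min compound–enzyme preincubation.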
# On the % scale 0 is the no-effect control and ±100 the full control effect.
SMILES,Potency,"activity, negative = inhibition",outcome
Cc1onc(-c2ccccc2)c1C(=O)N[C@@H]1C(=O)N2[C@@H]1SC(C)(C)[C@@H]2C(=O)O,inactive,,
CC(=O)OCC(=O)[C@@]12OC3(CCCC3)O[C@@H]1C[C@H]1[C@@H]3CCC4=CC(=O)C=C[C@]4(C)[C@@]3(F)[C@@H](O)C[C@@]12C,,1.06%,
O=c1ccn([C@@H]2O[C@H](CO)[C@@H](O)[C@H]2O)c(=O)[nH]1,,,inactive
COC1(CC(C)C)NC(=O)C(O)(Cc2ccccc2)NC1=O (centres undefined),,0.0415% [at 27.7 µM],
CC(=O)c1c(C)cc(O)cc1O[C@@H]1O[C@H](CO)[C@@H](O)[C@H](O)[C@H]1O,,1.45% [at 27.7 µM],
C[C@H]1[C@H](C)CC[C@]2(C(=O)O)CC[C@]3(C(=O)O)C(=CCC4[C@@]5(C)CC[C@H](O[C@@H]6O[C@H](C)[C@@H](O)[C@H](O)[C@H]6O)C(C)(C)C5CC[C@]43C)[C@H]12 (some centres undefined),,-4.96% [at 15.3 µM],
O=C(c1ccc(NS(=O)(=O)c2cccc3cccnc23)cc1)N1CCN(CC2CC2)CC1,,0.596%,
C=C1C2=CC(O)C(C)C1(C)CC/C(C)=C/CCC1(C)OC1C2=O (centres undefined),,-8.53% [at 27.7 µM],
CCC[C@@H]1C[C@@H](C(=O)N[C@@H]([C@H]2O[C@H](SC)[C@H](OP(=O)(O)O)[C@@H](O)[C@H]2O)[C@H](C)Cl)N(C)C1,,-1.07% [at 27.7 µM],
C=C1CC/C=C(/CO)C(=O)C[C@@H]2[C@@H]1CC2(C)C,,,inactive
CC(=O)O[C@@H]1C[C@]2(C)[C@@]3(CCC4[C@@]5(C)CC[C@H](O[C@@H]6O[C@H](C(=O)O)[C@@H](O)[C@H](O[C@@H]7O[C@H](CO)[C@H](O)[C@H](O)[C@H]7O[C@@H]7O[C@@H](C)[C@H](O)[C@@H](O)[C@H]7O[C@@H]7OC[C@](O)(CO)[C@H]7O)[C@H]6O[C@@H]6O[C@H](CO)[C@H](O)[C@H](O)[C@H]6O)C(C)(C)C5CC[C@]42C)O[C@@H](O)[C@]12C3CC(C)(C)[C@@H](OC(=O)/C=C/c1ccc(O)c(O)c1)[C@@H]2OC(=O)/C=C/c1ccccc1 (some centres undefined),,,inactive [at 9.52 µM]
COc1ccc2c(c1)OC[C@]1(O)c3cc4c(cc3O[C@H]21)OCO4,,3.73% [at 27.7 µM],
CC1(C)NC2N(C1=O)c1ccccc1C2(O)CC(C(=O)O)n1cnc2ccccc2c1=O (centres undefined),,,inactive [at 27.7 µM]
CC[C@H](C)[C@@H]1NC(=O)[C@H](Cc2ccc(OC)cc2)NC(=O)CCCSC[C@@H](C(=O)N2CCC[C@H]2C(=O)N[C@@H](CC(C)C)C(=O)NCC(N)=O)NC(=O)[C@H](CC(N)=O)NC(=O)[C@H](CCC(N)=O)NC1=O (Y(Me)IQNCPLG-NH2; linker N-5 via X6),,-16.8% [at 27.7 µM],
COc1ccc(/C=C/C(=O)O[C@@H]2[C@@H](O)[C@H](C)O[C@@H](OC3C4C=COC(O[C@@H]5O[C@H](CO)[C@@H](O)[C@H](O)[C@H]5O)C4C4(CO)OC34)[C@@H]2O)cc1OC (some centres undefined),,1.34% [at 15.3 µM],
c1ccc(C(OC2CCN(CCCc3nn[nH]n3)CC2)c2ccccc2)cc1,,-8.6%,
O=C(c1ccc(C#Cc2cccc(F)c2)cn1)N1CC2CC2C1 (centres undefined),,,inactive
FC(F)(F)c1cc(C(F)(F)F)c2ccc3nc(-c4nnco4)cn3c2n1,,,inactive
C[C@]12C=CC(=O)C=C1CC[C@@H]1[C@@H]2[C@@H](O)C[C@@]2(C)[C@H]1CC[C@]2(O)C(=O)COC(=O)CCC(=O)O,,,inactive
C=CC(C)(C)C1(CC2NC(=O)C3CCCN3C2=O)C(=O)Nc2cc3c(cc21)C=CC(C)(C)O3 (centres undefined),,,inactive [at 27.7 µM]
COc1c(C)c2c(c(O)c1C/C=C(\C)CC/C=C(\C)CCC(=O)O)C(=O)OC2,,1.67% [at 27.7 µM],
C=C1C(=O)OC2CC(C)=C(C(C)CCCO[C@@H]3O[C@H](CO)[C@@H](O)[C@H](O)[C@H]3O)C(O)C12 (some centres undefined),,,inactive [at 27.7 µM]
CC(=O)O[C@H]1C[C@@H]2[C@]3(CC[C@]4(C)[C@@H](C5(C)CCC(C(C)(C)O)O5)[C@@H](O)C[C@@]24C)C[C@@]32CC[C@H](O[C@@H]3OC[C@@H](O)[C@H](O)[C@H]3O)C(C)(C)[C@H]12 (some centres undefined),,,inactive [at 15.3 µM]
C[C@@H]1O[C@@H](O[C@H]2[C@H](O)[C@@H](O)[C@H](OC[C@H]3O[C@@H](OC(=O)[C@]45CCC(C)(C)C[C@H]4C4=CCC6[C@@]7(C)C[C@H](O)[C@H](O[C@@H]8O[C@H](CO)[C@@H](O)[C@H](O)[C@H]8O)[C@@](C)(C(=O)O)C7CC[C@@]6(C)[C@]4(C)CC5)[C@H](O[C@@H]4O[C@H](CO)[C@@H](O)[C@H](O)[C@H]4O)[C@@H](O)[C@@H]3O)O[C@@H]2CO)[C@H](O)[C@H](O)[C@H]1O (some centres undefined),,,inactive [at 9.52 µM]
